This is part of a sample that, as a whole, favours compounds with a hit. Of some 79,000 tested, about 15% had one in any assay. A number with no mark means an inactive call. Calls of active or inactive are those of the source. Rule as the data show it: active = growth inhibition above about 70%; inactive = the rest.
experiment: NCI Yeast Anticancer Drug Screen. Data for the wt2 strain (AID 169);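 also: 0% = growth of vehicle-treated yeast cultures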; conditions: S. cerevisiae wt2 strain growth inhibition; at 1.2 µM; active compounds read high
Summary of the method: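 Growth of compound-treated yeast is measured and expressed as inhibition relative to vehicle-only controls.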

Row | SMILES | growth inhibition
1 | C=C[C@H]1CN2CC[C@H]1C[C@@H]2[C@@H](O)c1ccnc2ccccc12 | 0%
2 | O=c1c2ccccc2[se]n1-c1cccnc1 | 18%
3 | CC12CCC(C1)C(C)(C)C2OC(=O)c1ccccc1N (stereo not drawn) | -10%
4 | OC1(c2ccccc2)CC2CCC(C1)N2CCCC(O)(c1ccccc1)c1ccccc1 (stereo not drawn) | -1%
5 | COC(=O)C(F)C(Br)C(=O)OC (stereo not drawn) | 55%
6 | Cc1cc(N=Nc2ccccc2C)ccc1N | 2%
7 | CCCCCCCCCC[Se]C#N | -2%
8 | N#Cc1ccc([Se]c2ccccc2)cc1 | 10%
9 | Nc1nc(N)c(-c2ccc(Cl)c(Cl)c2)c(CP(Cl)(Cl)(Cl)Br)n1 | 7%
10 | CC1CC(C)CC(C)C(O)/C(C#N)=C/C=C/CC(C2CCCC2C(=O)O)OC(=O)CC(O)C(C)C1 (stereo not drawn) | 90% (active)
11 | CNC(Cc1ccccc1)c1ccc(OC)c(OC)c1 (stereo not drawn) | -20%

same assay, conditions: S. cerevisiae wt2 strain growth inhibition; at 3.7 µM; active compounds read high

Row | SMILES | growth inhibition
12 | C=C[C@H]1CN2CC[C@H]1C[C@@H]2[C@@H](O)c1ccnc2ccccc12 | 1%
13 | O=c1c2ccccc2[se]n1-c1cccnc1 | 18%
14 | CC12CCC(C1)C(C)(C)C2OC(=O)c1ccccc1N (stereo not drawn) | -8%
15 | OC1(c2ccccc2)CC2CCC(C1)N2CCCC(O)(c1ccccc1)c1ccccc1 (stereo not drawn) | -1%
16 | COC(=O)C(F)C(Br)C(=O)OC (stereo not drawn) | 95% (active)
17 | Cc1cc(N=Nc2ccccc2C)ccc1N | -7%
18 | CCCCCCCCCC[Se]C#N | 7%
19 | N#Cc1ccc([Se]c2ccccc2)cc1 | 13%
20 | Nc1nc(N)c(-c2ccc(Cl)c(Cl)c2)c(CP(Cl)(Cl)(Cl)Br)n1 | 18%
21 | CC1CC(C)CC(C)C(O)/C(C#N)=C/C=C/CC(C2CCCC2C(=O)O)OC(=O)CC(O)C(C)C1 (stereo not drawn) | 100% (active)
22 | CNC(Cc1ccccc1)c1ccc(OC)c(OC)c1 (stereo not drawn) | -14%

same assay, conditions: S. cerevisiae wt2 strain growth inhibition; at 11.0 µM; active compounds read high

Row | SMILES | growth inhibition
23 | C=C[C@H]1CN2CC[C@H]1C[C@@H]2[C@@H](O)c1ccnc2ccccc12 | 0%
24 | O=c1c2ccccc2[se]n1-c1cccnc1 | 25%
25 | CC12CCC(C1)C(C)(C)C2OC(=O)c1ccccc1N (stereo not drawn) | -21%
26 | OC1(c2ccccc2)CC2CCC(C1)N2CCCC(O)(c1ccccc1)c1ccccc1 (stereo not drawn) | 1%
27 | COC(=O)C(F)C(Br)C(=O)OC (stereo not drawn) | 98% (active)
28 | Cc1cc(N=Nc2ccccc2C)ccc1N | 4%
29 | CCCCCCCCCC[Se]C#N | -1%
30 | N#Cc1ccc([Se]c2ccccc2)cc1 | 6%
31 | Nc1nc(N)c(-c2ccc(Cl)c(Cl)c2)c(CP(Cl)(Cl)(Cl)Br)n1 | 56%
32 | CC1CC(C)CC(C)C(O)/C(C#N)=C/C=C/CC(C2CCCC2C(=O)O)OC(=O)CC(O)C(C)C1 (stereo not drawn) | 99% (active)
33 | CNC(Cc1ccccc1)c1ccc(OC)c(OC)c1 (stereo not drawn) | -26%

same assay, conditions: S. cerevisiae wt2 strain growth inhibition; at 33.0 µM; active compounds read high

Row | SMILES | growth inhibition
34 | C=C[C@H]1CN2CC[C@H]1C[C@@H]2[C@@H](O)c1ccnc2ccccc12 | -2%
35 | O=c1c2ccccc2[se]n1-c1cccnc1 | 42%
36 | CC12CCC(C1)C(C)(C)C2OC(=O)c1ccccc1N (stereo not drawn) | -8%
37 | OC1(c2ccccc2)CC2CCC(C1)N2CCCC(O)(c1ccccc1)c1ccccc1 (stereo not drawn) | 17%
38 | COC(=O)C(F)C(Br)C(=O)OC (stereo not drawn) | 99% (active)
39 | Cc1cc(N=Nc2ccccc2C)ccc1N | 96% (active)
40 | CCCCCCCCCC[Se]C#N | -2%
41 | N#Cc1ccc([Se]c2ccccc2)cc1 | 28%
42 | Nc1nc(N)c(-c2ccc(Cl)c(Cl)c2)c(CP(Cl)(Cl)(Cl)Br)n1 | 80% (active)
43 | CC1CC(C)CC(C)C(O)/C(C#N)=C/C=C/CC(C2CCCC2C(=O)O)OC(=O)CC(O)C(C)C1 (stereo not drawn) | 99% (active)
44 | CNC(Cc1ccccc1)c1ccc(OC)c(OC)c1 (stereo not drawn) | -13%

same assay, conditions: S. cerevisiae wt2 strain growth inhibition; at 100.0 µM; active compounds read high

Row | SMILES | growth inhibition
45 | C=C[C@H]1CN2CC[C@H]1C[C@@H]2[C@@H](O)c1ccnc2ccccc12 | 1%
46 | O=c1c2ccccc2[se]n1-c1cccnc1 | 60%
47 | CC12CCC(C1)C(C)(C)C2OC(=O)c1ccccc1N (stereo not drawn) | 7%
48 | OC1(c2ccccc2)CC2CCC(C1)N2CCCC(O)(c1ccccc1)c1ccccc1 (stereo not drawn) | 80% (active)
49 | COC(=O)C(F)C(Br)C(=O)OC (stereo not drawn) | 100% (active)
50 | Cc1cc(N=Nc2ccccc2C)ccc1N | 99% (active)
51 | CCCCCCCCCC[Se]C#N | 79% (active)
52 | N#Cc1ccc([Se]c2ccccc2)cc1 | 63%
53 | Nc1nc(N)c(-c2ccc(Cl)c(Cl)c2)c(CP(Cl)(Cl)(Cl)Br)n1 | 94% (active)
54 | CC1CC(C)CC(C)C(O)/C(C#N)=C/C=C/CC(C2CCCC2C(=O)O)OC(=O)CC(O)C(C)C1 (stereo not drawn) | 98% (active)
55 | CNC(Cc1ccccc1)c1ccc(OC)c(OC)c1 (stereo not drawn) | -25%

experiment: NCI Yeast Anticancer Drug Screen. Data for the mlh1 strain (AID 171);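 also: 0% = growth of vehicle-treated control cultures of the same strain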; conditions: S. cerevisiae mlh1 strain growth inhibition; at 1.2 µM; active compounds read high
Summary of the method: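 Test agents were incubated with yeast bearing a defined DNA damage repair or cell cycle control alteration; values are growth inhibition normalised to vehicle-treated cultures.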

Row | SMILES | growth inhibition
56 | C=C[C@H]1CN2CC[C@H]1C[C@@H]2[C@@H](O)c1ccnc2ccccc12 | -2%
57 | O=c1c2ccccc2[se]n1-c1cccnc1 | 36%
58 | CC12CCC(C1)C(C)(C)C2OC(=O)c1ccccc1N (stereo not drawn) | 2%
59 | OC1(c2ccccc2)CC2CCC(C1)N2CCCC(O)(c1ccccc1)c1ccccc1 (stereo not drawn) | 1%
60 | COC(=O)C(F)C(Br)C(=O)OC (stereo not drawn) | 66%
61 | CNCC(O)c1ccc(O)c(O)c1.[Pt].c1ccc([PH+](c2ccccc2)c2ccccc2)cc1.c1ccc([PH+](c2ccccc2)c2ccccc2)cc1 | -3%
62 | Nc1nc(N)c(-c2ccc(Cl)c(Cl)c2)c(CP(Cl)(Cl)(Cl)Br)n1 | -8%
63 | CC1CC(C)CC(C)C(O)/C(C#N)=C/C=C/CC(C2CCCC2C(=O)O)OC(=O)CC(O)C(C)C1 (stereo not drawn) | 90% (active)
